system: HEK293 WT BDD-FVIII-Gluc; experiment: secreted FVIII-Gluc luciferase Z-score vs DMSO control; higher = more FVIII-Gluc secretion; settings: 5 µM
Description: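 Natural plant-compound library (480 compounds, ST catalogue IDs) screened on HEK293 cells stably expressing WT BDD-FVIII-Gaussia luciferase fusion at 5 µM. Secreted Gluc activity in the medium is given as a Z-score relative to DMSO controls.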

Row | Compound | secreted FVIII-Gluc luciferase Z-score
1 | CC(C)[C@H]1C(=O)N2CCC[C@H]2[C@]2(O)OC(NC(=O)[C@@H]3C=C4c5cccc6[nH]cc(c56)C[C@H]4N(C)C3)(C(C)C)C(=O)N12 (some centres undefined) | 0.939
2 | COc1cc2c(cc1O)CCNC2C (centres undefined) | 0.0191
3 | CNC1C2CN3CCC(O2)C13 (centres undefined) | -1.02
4 | COc1cc2c(cc1OC)-c1c(O)c(OC)cc3c1[C@H](C2)N(C)CC3 | 0.65
5 | Cc1ccc2[nH]c(CCN)cc2c1 | 1.37
6 | CN1CCc2cc3c(cc2[C@H]1[C@@H]1OC(=O)c2c1ccc1c2OCO1)OCO3 | 0.754
7 | C=C1C/C(=C/C)C(=O)O[C@@H]2CCN3CC=C(COC(=O)[C@]1(C)O)[C@H]23 | 0.649
8 | COc1cc2c(cc1O)-c1c(O)c(OC)cc3c1[C@H](C2)N(C)CC3 | 0.6
9 | O=CN1CCCCC1C1CC[C@H]2CCCCN2C1 (some centres undefined) | 0.233
10 | COc1ccc2c(c1O)-c1c(OC)c(OC)cc3c1[C@H](C2)N(C)CC3 | 0.32
11 | Oc1ccc(CC2NCCc3cc(O)c(O)cc32)cc1O (centres undefined) | 0.392
12 | CN[C@H]1CCc2cc(OC)c(OC)c(OC)c2-c2ccc(OC)c(=O)cc21 | -3.62
13 | C/C=C/c1ccc2c(c1)OCO2 | 0.131
14 | CN1C[C@@H](CO)C=C2c3cccc4[nH]cc(c34)CC21 (some centres undefined) | 0.731
15 | COc1ccc2c(c1O)-c1c(OC)c(OC)cc3c1C(C2)N(C)CC3 (centres undefined) | 0.615
16 | C=C[C@H]1CN2CCC1C[C@@H]2[C@@H](O)c1ccnc2ccccc12 (some centres undefined) | -0.283
17 | COc1ccc(CC2c3cc(OC)c(OC)cc3CCN2C)cc1OC (centres undefined) | -1.36

Row | Compound | secreted FVIII-Gluc luciferase Z-score
18 | CN1CC[C@@]2(C)c3cc(O)ccc3N(C)[C@@H]12 | -0.624
19 | CC(=O)N1C[C@@H]2C[C@H](C1)c1cccc(=O)n1C2 | -0.118
20 | CCCCc1ccc(C(=O)O)nc1 | 0.032
21 | CN1C[C@H](C(=O)N[C@]2(C)O[C@@]3(O)[C@@H]4CCCN4C(=O)[C@H](Cc4ccccc4)N3C2=O)C[C@@H]2c3cccc4[nH]cc(c34)C[C@H]21 | 0.0715
22 | CCN1C[C@]2(C)CC[C@H](O)[C@@]34C5C[C@@H]6[C@@H](OC)C[C@@](O)(C5[C@H]6O)[C@@H](CC23)C14 (some centres undefined) | 0.562
23 | O=c1cccc2n1CC1CC2CN2CCCC[C@H]12 (some centres undefined) | 0.225
24 | CN(C)[C@@H]1C(=O)C(C(N)=O)=C(O)[C@@]2(O)C(=O)C3=C(O)c4c(O)cccc4[C@@](C)(O)[C@H]3[C@H](O)[C@@H]12 | 0.919
25 | CC1CC[C@@]2(NC1)O[C@H]1C[C@H]3[C@@H]4CC=C5C[C@@H](O)CC[C@]5(C)[C@H]4CC[C@]3(C)[C@H]1[C@@H]2C (some centres undefined) | -1.02
26 | CN1Cc2c(ccc3c2OCO3)C2C(O)Cc3cc4c(cc3C21)OCO4 (centres undefined) | -5.22
27 | C/C=C1/C[C@@H](C)[C@](O)(CO)C(=O)OCC2=CCN3CC[C@@H](OC1=O)[C@@H]23 | -1.37
28 | CN(C)Cc1c[nH]c2ccccc12 | 0.161
29 | O=C1C[C@@H]2OCC=C3CN4CC[C@]56c7ccccc7N1[C@H]5[C@H]2[C@H]3C[C@H]46 | -0.432
30 | OC1COC(NC2OCC(O)C(O)C2O)C(O)C1O (centres undefined) | 0.00225
31 | C=C(C)[C@H]1Cc2c(ccc3c2O[C@@H]2COc4cc(OC)c(OC)cc4[C@@H]2C3=O)O1 | -5.82
32 | CN(C)[C@@H]1C(=O)C(C(N)=O)=C(O)[C@@]2(O)C(=O)C3=C(O)c4c(O)cccc4[C@@](C)(O)[C@H]3C[C@@H]12 | 0.496
33 | CC(C)C1(NC(=O)[C@@H]2C=C3c4cccc5[nH]cc(c45)C[C@H]3N(C)C2)O[C@@]2(O)[C@@H]3CCCN3C(=O)[C@H](Cc3ccccc3)N2C1=O (some centres undefined) | 1.35
34 | CC1=CC(=O)C2=C(C)C[C@H](O)[C@H]3[C@H](C)C(=O)O[C@@H]3C12 (some centres undefined) | -0.726
